According to the supplement of paper PMC10720658:
± gives the standard deviation of the averaged measurements.

System: AEK1 (Tb927.3.2440)
Assay: percent reduction in TR-FRET probe signal relative to DMSO control; higher = stronger displacement of ATP-site probe (binding)
Conditions: 1 µM; incubation time 1 h

Row | SMILES | percent reduction in TR-FRET probe signal [%]
1 | COc1ncc(-c2ccc3nccc(-c4ccnnc4)c3c2)cc1NS(=O)(=O)c1ccc(F)cc1F | 3.02 ± 16
2 | C[C@@H]1COC(Nc2ccc3ncnc(Nc4ccc(OCc5nccs5)c(Cl)c4)c3c2)=N1 [Varlitinib] | 11.3 ± 2.9
3 | O=C1Nc2ccccc2/C1=C1\Nc2ccccc2C1=O [Indirubin] | -2.5 ± 6.6
4 | CS(=O)(=O)CCNCc1ccc(-c2ccc3ncnc(Nc4ccc(OCc5cccc(F)c5)c(Cl)c4)c3c2)o1 [Lapatinib] | 6.42 ± 9.8
5 | COc1ccc(S(=O)(=O)N(C(C)=O)c2ccccc2/C=C/c2cc[n+]([O-])cc2)cc1 | -0.117 ± 12
6 | COc1ccc(Cl)cc1NC(=O)Nc1cc(C)nc2ccccc12 | -2.86 ± 7.3
7 | CCN1/C(=C/C(C)=O)Sc2ccc(OC)cc21 | 2.44 ± 5.9
8 | CNCc1ccc(-c2cc(-c3nc(-c4ccc(S(=O)(=O)C(C)C)cc4)cnc3N)on2)cc1 | 0.147 ± 8.7
9 | CO[C@H]1CC[C@H](N2C(=O)CNc3ncc(-c4ccc(C(C)(C)O)nc4)nc32)CC1 | -4.45 ± 1.6
10 | COc1ncc(-c2cc(-c3ncc(CN4C[C@@H](C)O[C@@H](C)C4)o3)c3cn[nH]c3c2)cc1NS(C)(=O)=O | -2.16 ± 6.2
11 | CN1CC[C@H](c2c(O)cc(O)c3c(=O)cc(-c4ccccc4Cl)oc23)[C@H](O)C1.Cl [Flavopiridol HCl] | -6.15 ± 9.4
12 | Nc1nccc(Oc2ccc(NC(=O)c3c[nH]cc(-c4ccc(F)cc4)c3=O)cc2F)c1Cl | 24.6 ± 15
13 | COc1cc2nccc(Oc3ccc(NC(=O)NC4CC4)c(Cl)c3)c2cc1C(N)=O [Lenvatinib (E7080)] | 1.41 ± 13
14 | CS(=O)(=O)O.N#CC1(c2ccc(NC(=O)c3cccnc3NCc3ccncc3)cc2)CCCC1 [Apatinib] | -2.66 ± 9.6
15 | COc1ccccc1-c1cc(Nc2cccc(CS(N)(=O)=O)c2)ncn1 | -8.94 ± 6.4
16 | Cc1ccccc1CN1C2=NCCN2C(=O)C2=C1CCN(Cc1ccccc1)C2 [TIC10 Analogue] | -7.4 ± 3.3
17 | CC(C)(C)NS(=O)(=O)c1cncc(-c2cc(F)c3nc(N)nn3c2)c1 | -7.77 ± 4.5
18 | COc1cc2ncnc(Nc3cccc(Cl)c3F)c2cc1OC(=O)N1CCN(C)C[C@H]1C | 9.77 ± 13
19 | CS(=O)(=O)CCNCc1ccc(-c2ccc3ncnc(Nc4ccc(OCc5cccc(F)c5)c(Cl)c4)c3c2)o1.Cc1ccc(S(=O)(=O)O)cc1.Cc1ccc(S(=O)(=O)O)cc1 | 19.5 ± 21

Row | SMILES | percent reduction in TR-FRET probe signal [%]
20 | COCCOc1cnc2ccn([C@H](C)c3nnc4c(F)cc(-c5cnn(C)c5)cn34)c(=O)c2c1 | 5.44 ± 17
21 | O=C1NC(=O)C(c2ccccc2[N+](=O)[O-])=C1Nc1ccc(O)c(Cl)c1 | -2.58 ± 9.4
22 | CO[C@@H](C(=O)N1Cc2[nH]nc(NC(=O)c3ccc(N4CCN(C)CC4)cc3)c2C1)c1ccccc1 | 24.2 ± 6.1
23 | CNC(=O)Nc1ccc(-c2nc(N3CC4CCC(C3)O4)c3cnn(C4CCC5(CC4)OCCO5)c3n2)cc1 | -1.55 ± 9.3
24 | CC(C)(C#N)c1ccc(N2C(=O)OCc3cnc4ccc(-c5cnc6ccccc6c5)cc4c32)cc1 | -6.23 ± 1.2
25 | Cl.Cl.Clc1ccc(Nc2nnc(Cc3ccncc3)c3ccccc23)cc1 [Vatalanib (PTK787) 2HCl] | 4.61 ± 8.7
26 | CS(=O)(=O)O.O=C(Nc1cccc(Cl)c1)Nc1ncc(CCNc2ncnc3ccsc23)s1 [SNS-314 Mesylate] | 0.813 ± 5
27 | Cc1cc(C)c(/C=C2\C(=O)Nc3ccccc32)[nH]1 [Semaxanib (SU5416)] | 2.37 ± 8.9
28 | COc1ccc(-c2cc3c(C)nc(N)nc3n([C@H]3CC[C@H](OCCO)CC3)c2=O)cn1 | -8.41 ± 7.5
29 | CC[C@@](C)(Nc1ccnc(-c2c[nH]c3ncccc23)n1)C(=O)NCC(F)(F)F [Decernotinib (VX-509)] | -1.74 ± 4.4
30 | CN1CCN(c2ccc3nc(-c4c(N)c5c(F)cccc5[nH]c4=O)[nH]c3c2)CC1 [Dovitinib (TKI-258, CHIR-258)] | 16.9 ± 16
31 | O=c1c(-c2ccc(O)cc2)coc2cc(O)cc(O)c12 [Genistein] | 23.3 ± 20
32 | CN1CC[C@H](c2c(O)cc(O)c3c(=O)cc(-c4ccccc4Cl)oc23)[C@H](O)C1 [Flavopiridol (Alvocidib)] | -2.55 ± 4.6
33 | CCNc1nc(Nc2cc(F)c(C(=O)N3CCOCC3)cc2OC)ncc1C(F)(F)F | 11.9 ± 11
34 | COc1cc2nccc(Oc3ccc(NC(=O)C4(C(=O)Nc5ccc(F)cc5)CC4)cc3)c2cc1OC.O=C(O)C[C@H](O)C(=O)O [Cabozantinib malate (XL184)] | 4.34 ± 3.9
35 | CC[C@H](CO)Nc1nc(NCc2ccccc2)c2ncn(C(C)C)c2n1 [Roscovitine (Seliciclib,CYC202)] | -4.47 ± 5.4
36 | CNc1nc(Nc2cn(C(C)(C)C#N)nc2C)ncc1C(F)(F)F | -10.7 ± 11
37 | CCN(CC)CCCC(C)Nc1nc(C)cc(Nc2ccc3nc(C)cc(N)c3c2)n1.Cl.Cl.Cl (configuration not stated) | -2.65 ± 9
